Source: PubChem BioAssay (NCATS)
Results filed as inconclusive are left out. Values without a mark were called inactive. Active and inactive are the calls of the source. The call rests on the fitted dose curve; in most records, active means well fitted inhibition curve with a large enough effect; inconclusive means small, poorly fitted or top-dose-only effect; inactive means flat fitted curve, though single readings scatter.

biological target: Glutathione peroxidase 1 (Homo sapiens) (UniProt P07203); assay: Primary qHTS Assay for Inhibitors of Recombinant Selenoprotein Glutathione Peroxidase 1 (GPX1) (AID 1845191); conditions: recombinant GPX1, GR-coupled NADPH fluorescence, 15 min; series mostly up to 48.8 µM; activity, negative = inhibition: at the top concentration
Outline: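 GR-coupled assay: compounds preincubated 30 min at room temperature with GPX1, then reaction started with CHP; final 10 nM GPX1, 1 mM GSH, 0.5 mM CHP, 0.5 mM NADPH, 100 nM GR, 0.01% BSA, pH 7.5 Tris buffer. NADPH fluorescence (340/450 nm) read at 0 and 15 min.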
Further: nearly all actives have a fitted effect of over 65% in size.
On the % scale 0 is the no-effect control and ±100 the full control effect.

Glutathione peroxidase 1 (Homo sapiens), sequence (P07203 whole entry, looked up): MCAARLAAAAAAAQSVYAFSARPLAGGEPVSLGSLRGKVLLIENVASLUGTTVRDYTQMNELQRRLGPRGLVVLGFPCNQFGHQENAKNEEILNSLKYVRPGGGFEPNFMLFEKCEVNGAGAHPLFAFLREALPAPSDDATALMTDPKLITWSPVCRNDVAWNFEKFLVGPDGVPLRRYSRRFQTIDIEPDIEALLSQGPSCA

| Compound | activity, negative = inhibition | outcome | Potency |
| --- | --- | --- | --- |
| O=C/C=C/c1ccccc1 | -1.25% | – | – |
| COC1CC(=O)C23C(=O)NC(CC(C)C)C2C(C)=C(C)C(OO)C3/C=C(\C)CCC(O)C1O (centres undefined) | – | inactive [at 27.7 µM] | – |
| C[C@@H]1C(=O)O[C@H]2[C@H](O)[C@@]34[C@@H]5OC(=O)[C@@]3(O[C@@H]3OC(=O)[C@@H](O)[C@@]34[C@H](C(C)(C)C)[C@H]5O)[C@@]12O | – | inactive [at 27.7 µM] | – |
| COc1c(C(C)C)cc2c(c1O)[C@@]1(C(=O)O)CCCC(C)(C)C1CC2 (some centres undefined) | – | inactive [at 27.7 µM] | – |
| CCC1NC(=O)C2C(Cl)C(Cl)CN2C(=O)C(C(C)O)NC(=O)CC(c2ccccc2)NC(=O)C(CO)NC1=O (centres undefined) | 2.7% [at 15.3 µM] | – | – |
| COC1CC(OC2CCC3(C)C(CCC4C3CCC3(C)C(C5=CC(=O)OC5)C(OC(C)=O)CC43O)C2)OC(C)C1OC1OC(CO)C(O)C(O)C1O (centres undefined) | – | inactive [at 15.3 µM] | – |
| CCc1[nH]c2ccc(OC)cc2c1CCN(C)C | -7.33% | – | – |
| COc1ccccc1CN[C@H]1C2CCN(CC2)[C@H]1C(c1ccccc1)c1ccccc1 | -5.26% | – | – |
| N#C[C@@H](O[C@@H]1O[C@H](CO[C@@H]2O[C@H](CO)[C@@H](O)[C@H](O)[C@H]2O)[C@@H](O)[C@H](O)[C@H]1O)c1ccccc1 | -7.84% [at 27.7 µM] | – | – |
| COc1cc(CCNCc2ccccc2O)c(OC)cc1C#N | – | inactive | – |
| Cc1c(Cl)cccc1S(=O)(=O)Nc1nc(CC(=O)N2CCN(C)CC2)cs1 | -3.02% | – | – |
| Cc1cccc(NC(=O)N[C@@H]2N=C(c3ccccc3)c3ccccc3N(C)C2=O)c1 | -20.5% | – | – |
| COc1cc(C(=O)O[C@H]2[C@@H]3C=CO[C@@H](O[C@@H]4O[C@H](CO)[C@@H](O)[C@H](O)[C@H]4O)[C@@H]3[C@@]3(CO)O[C@@H]23)ccc1O | – | inactive [at 27.7 µM] | – |
| CN1C(=O)c2ccccc2NC(=O)C1Cc1ccccc1 (centres undefined) | -16.5% | – | – |
| COC(=O)C1(C)CCC(O)C2(C)c3c(O)cc(C(C)C)cc3C(O)C(OC(C)=O)C12 (centres undefined) | – | inactive [at 27.7 µM] | – |
| CC(=O)OC1CC(O)C(C)(C)C2CC(OC(C)=O)C3(C)C(CCC4(C)C(c5ccoc5)C(=O)C5OC543)C12C (centres undefined) | -0.548% [at 27.7 µM] | – | – |
| COC1=CC(=O)O[C@@H](/C=C/c2ccccc2)C1 | – | inactive | – |
| COC(=O)[C@@]12C(=O)C(C)C(=O)[C@]1(C)C(C)=C[C@H]1[C@]3(C=O)CC[C@H](OC(C)=O)C(C)(C)[C@H]3CC[C@@]12C (some centres undefined) | 0.443% [at 27.7 µM] | – | – |
| CC1C/C=C/C(O)C(O)CC/C=C/c2cc(O)cc(O)c2C(=O)O1 (centres undefined) | – | inactive [at 27.7 µM] | – |
| CC1=CC2/C=C(\C)CCC(O)C3OC(C)(C)OC3CC(=O)OC23C(=O)NC(CC(C)C)C3C1C (centres undefined) | – | inactive [at 27.7 µM] | – |
| CN1CCC[C@@H]1Cc1c[nH]c2ccc(Nc3ncccc3[N+](=O)[O-])cc12 | – | – | inactive |
| CC(=O)O[C@H]1C[C@@H](OC(C)=O)C(C)(C)C2C[C@@H](O)[C@]3(C)C(CC[C@@]4(C)[C@H](C5=CC(=O)OC5O)C[C@H]5O[C@]543)[C@]21C (some centres undefined) | 3% [at 27.7 µM] | – | – |
| C/C=C(\C)C(=O)OC1CC2C(C)(C)OC(=O)CC(OC(C)=O)C2(C)C2CC(OC(=O)C(C)C)C3(C)C(c4ccoc4)CC4OC43C12C (centres undefined) | 3.29% [at 15.3 µM] | – | – |
| CN1C(=O)c2ccccc2NC(=O)[C@]12O[C@@H]2c1ccccc1 | -10.7% | – | – |
| C[C@@]1(C(=O)O)CC[C@]2(C)CC[C@]3(C)C4=CC(=O)c5cc(O)c(O)cc5[C@]4(C)CC[C@@]3(C)[C@@H]2C1 | -8.43% [at 27.7 µM] | – | – |
| C[C@@]12C[C@@H](c3ccoc3)OC(=O)C1CC[C@]1(C)[C@H]2[C@H]2C=C[C@]1(O)C(=O)O2 (some centres undefined) | – | inactive [at 27.7 µM] | – |
| COC(=O)C1(C)CCC(O)C2(C)c3cc(O)c(C(C)C)cc3C(O)C(OC(C)=O)C12 (centres undefined) | -14.9% [at 27.7 µM] | – | – |
| COC1C(O)C(OC2CCC3(C=O)C(CCC4C3CCC3(C)C(C5=CC(=O)OC5)CCC43O)C2)OC(C)C1OC1OC(CO)C(O)C(O)C1O (centres undefined) | – | inactive [at 15.3 µM] | – |
| COCC1OC(=O)c2coc3c2C1(C)C1=C(C3=O)C2CCC(=O)C2(C)CC1O (centres undefined) | – | inactive [at 27.7 µM] | – |
| CC(C)(O)[C@H]1O[C@H]2CC[C@@]3(C)[C@@](O)(CC[C@H]4Cc5c([nH]c6ccccc56)[C@@]43C)C2=CC1=O | -21.2% [at 27.7 µM] | – | – |

biological target: Phospholipid hydroperoxide glutathione peroxidase GPX4 (Homo sapiens) (UniProt P36969); assay: Primary qHTS Assay for Inhibitors of Recombinant Selenoprotein Glutathione Peroxidase 4 (GPX4) (AID 1845192); conditions: recombinant GPX4, GR-coupled NADPH fluorescence, 15 min; series mostly up to 50 µM; activity change, negative = inhibition: at the top concentration; further: potency means the concentration at half of the fitted maximal effect
Outline: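 GR-coupled assay: recombinant GPX4 preincubated 30 min with compound at room temperature; final 200 nM GPX4, 1 mM GSH, 0.5 mM cumene hydroperoxide, 0.5 mM NADPH, 100 nM GR, 0.01% BSA, pH 7.5 Tris. NADPH fluorescence (340/450 nm) read at 0 and 15 min.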

Phospholipid hydroperoxide glutathione peroxidase GPX4 (Homo sapiens), sequence (P36969 whole entry, looked up): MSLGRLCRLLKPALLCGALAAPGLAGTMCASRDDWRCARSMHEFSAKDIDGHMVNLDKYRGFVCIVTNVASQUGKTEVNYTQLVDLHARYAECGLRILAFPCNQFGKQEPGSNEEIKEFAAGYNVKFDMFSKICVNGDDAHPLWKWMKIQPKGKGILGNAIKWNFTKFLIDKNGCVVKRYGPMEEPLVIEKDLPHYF

| Compound | activity change, negative = inhibition | outcome | Potency |
| --- | --- | --- | --- |
| O=C/C=C/c1ccccc1 | -11% | – | – |
| COC1CC(=O)C23C(=O)NC(CC(C)C)C2C(C)=C(C)C(OO)C3/C=C(\C)CCC(O)C1O (centres undefined) | – | inactive [at 27.8 µM] | – |
| C[C@@H]1C(=O)O[C@H]2[C@H](O)[C@@]34[C@@H]5OC(=O)[C@@]3(O[C@@H]3OC(=O)[C@@H](O)[C@@]34[C@H](C(C)(C)C)[C@H]5O)[C@@]12O | 1.95% [at 27.8 µM] | – | – |
| COc1c(C(C)C)cc2c(c1O)[C@@]1(C(=O)O)CCCC(C)(C)C1CC2 (some centres undefined) | -17.5% [at 27.8 µM] | – | – |
| COC1CC(OC2CCC3(C)C(CCC4C3CCC3(C)C(C5=CC(=O)OC5)C(OC(C)=O)CC43O)C2)OC(C)C1OC1OC(CO)C(O)C(O)C1O (centres undefined) | 1.67% [at 15.3 µM] | – | – |
| CC[C@H](C)[C@H]1O[C@]2(C=C[C@@H]1C)C[C@@H]1C[C@@H](C/C=C(\C)[C@@H](O[C@H]3C[C@H](OC)[C@@H](O[C@H]4C[C@H](OC)[C@@H](O)[C@H](C)O4)[C@H](C)O3)[C@@H](C)/C=C/C=C3\CO[C@@H]4[C@H](O)C(C)=C[C@@H](C(=O)O1)[C@]34O)O2 | – | – | 5.01 µM (active) |
| C[C@H]1O[C@@H](O[C@H]2C[C@@H](O)[C@]3(CO)C4C(CC[C@]3(O)C2)[C@@]2(O)CC[C@H](C3=CC(=O)OC3)[C@@]2(C)C[C@H]4O)[C@@H](O)[C@@H](O)[C@H]1O (some centres undefined) | – | inactive [at 15.3 µM] | – |
| Cc1c(Cl)cccc1S(=O)(=O)Nc1nc(CC(=O)N2CCN(C)CC2)cs1 | 1.74% | – | – |
| Cc1cn(C[C@H](N)C(=O)O)c(=O)n(Cc2cc(-c3ccccc3)sc2C(=O)O)c1=O | 12% | – | – |
| Cc1cccc(NC(=O)N[C@@H]2N=C(c3ccccc3)c3ccccc3N(C)C2=O)c1 | -6.01% | – | – |
| COc1cc(C(=O)O[C@H]2[C@@H]3C=CO[C@@H](O[C@@H]4O[C@H](CO)[C@@H](O)[C@H](O)[C@H]4O)[C@@H]3[C@@]3(CO)O[C@@H]23)ccc1O | – | inactive [at 27.8 µM] | – |
| CN1C(=O)c2ccccc2NC(=O)C1Cc1ccccc1 (centres undefined) | -11.1% | – | – |
| COC1=CC(=O)O[C@@H](/C=C/c2ccccc2)C1 | -1.69% | – | – |
| COC(=O)[C@@]12C(=O)C(C)C(=O)[C@]1(C)C(C)=C[C@H]1[C@]3(C=O)CC[C@H](OC(C)=O)C(C)(C)[C@H]3CC[C@@]12C (some centres undefined) | -18.1% [at 27.8 µM] | – | – |
| CC1C/C=C/C(O)C(O)CC/C=C/c2cc(O)cc(O)c2C(=O)O1 (centres undefined) | 3.43% [at 27.8 µM] | – | – |
| CC1=CC2/C=C(\C)CCC(O)C3OC(C)(C)OC3CC(=O)OC23C(=O)NC(CC(C)C)C3C1C (centres undefined) | -32.7% [at 27.8 µM] | – | – |
| Cc1ccccc1-n1c(CF)nc2ccc(N)cc2c1=O | – | – | 17.8 µM (active) |
| CN1CCC[C@@H]1Cc1c[nH]c2ccc(Nc3ncccc3[N+](=O)[O-])cc12 | – | – | inactive |
| CC(=O)O[C@H]1C[C@@H](OC(C)=O)C(C)(C)C2C[C@@H](O)[C@]3(C)C(CC[C@@]4(C)[C@H](C5=CC(=O)OC5O)C[C@H]5O[C@]543)[C@]21C (some centres undefined) | -19.2% [at 27.8 µM] | – | – |
| C/C=C(\C)C(=O)OC1CC2C(C)(C)OC(=O)CC(OC(C)=O)C2(C)C2CC(OC(=O)C(C)C)C3(C)C(c4ccoc4)CC4OC43C12C (centres undefined) | -20.1% [at 15.3 µM] | – | – |
| C[C@@]1(C(=O)O)CC[C@]2(C)CC[C@]3(C)C4=CC(=O)c5cc(O)c(O)cc5[C@]4(C)CC[C@@]3(C)[C@@H]2C1 | -1.18% [at 27.8 µM] | – | – |
| COC(=O)C1(C)CCC(O)C2(C)c3cc(O)c(C(C)C)cc3C(O)C(OC(C)=O)C12 (centres undefined) | -5.1% [at 27.8 µM] | – | – |
| COCC1OC(=O)c2coc3c2C1(C)C1=C(C3=O)C2CCC(=O)C2(C)CC1O (centres undefined) | – | inactive [at 27.8 µM] | – |
| CC(C)(O)[C@H]1O[C@H]2CC[C@@]3(C)[C@@](O)(CC[C@H]4Cc5c([nH]c6ccccc56)[C@@]43C)C2=CC1=O | -14.7% [at 27.8 µM] | – | – |
